Among the data in publication PMC10726135, “HNF4α isoforms regulate the circadian balance between carbohydrate and lipid metabolism in the liver” are binding signal values, retold here.

Over roughly 18,000 sequences, “log2 normalized intensity” has its median near 0.39; the highest 2% begin near 6.6. The sample holds the highest values, similar sequences and a random draw of the others, so the mix is not that of the screen.

The assay has as its target T1, HNF4alpha2 (COS-7 nuclear extract) (Homo sapiens, UniProt P41235 1-474).
T1 sequence: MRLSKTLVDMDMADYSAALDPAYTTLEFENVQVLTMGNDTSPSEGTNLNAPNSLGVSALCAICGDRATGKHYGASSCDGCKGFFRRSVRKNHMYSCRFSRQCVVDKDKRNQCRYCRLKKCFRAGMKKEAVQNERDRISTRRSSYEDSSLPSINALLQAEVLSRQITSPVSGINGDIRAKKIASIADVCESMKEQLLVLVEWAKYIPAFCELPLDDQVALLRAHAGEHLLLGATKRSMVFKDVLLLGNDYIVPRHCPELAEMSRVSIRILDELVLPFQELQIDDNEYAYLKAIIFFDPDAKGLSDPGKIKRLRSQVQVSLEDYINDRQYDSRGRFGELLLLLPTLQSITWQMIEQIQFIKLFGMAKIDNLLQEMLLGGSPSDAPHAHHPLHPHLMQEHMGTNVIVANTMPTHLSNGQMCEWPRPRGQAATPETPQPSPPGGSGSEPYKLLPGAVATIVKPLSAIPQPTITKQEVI
Description: protein-binding microarray; COS-7 nuclear extract on double-stranded Agilent 4x180k PBM; binding buffer, salt, pH and temperature not given in the material; high values mean tight binding. The conditions noted are these: chain copies: 2; label: 3' end of strand 1 on the slide; dsDNA, one strand shown. Summed up:
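A human HNF4α isoform was expressed in COS-7 cells by transient CaPO4 transfection, and nuclear extracts were prepared. These were applied to a custom Agilent SurePrint G3 4x180k array carrying ~44,000 test sequences in quadruplicate as double-stranded ~60-nt oligonucleotides, and an Agilent G2565CA scanner imaged bound HNF4α at 2-µm resolution. The background-corrected, normalized gProcessedSignal from Agilent software was used as the binding signal.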
“GGGCAGCCCGTGTGGGCGGGTGCAGCTTCCGCCTAGGGAGATTAGAGTATCGGTCGA”: the binding signal amounted to -0.675 log2 normalized intensity. In the case of “GAGGGATTTTCAGTATACTGACTTATCAGGGCCTAGGGAGATTAGAGTATCGGTCGA”, the binding signal was determined as 0.535 log2 normalized intensity. In the case of “TCAGGACTCTAACTGGCTTTAAGAGGAATGGCCTAGGGAGATTAGAGTATCGGTCGA”, the binding signal was found to be -0.943 log2 normalized intensity. As for “TCCTGATCTTTGACCTGGAGCATGACCCTTGCCTAGGGAGATTAGAGTATCGGTCGA”, the binding signal is 4.86 log2 normalized intensity.

“AGGTACTAAGAGATTTGAATATGTACATGGGCCTAGGGAGATTAGAGTATCGGTCGA”: the binding signal came to 1.38 log2 normalized intensity.

Turning to “TGAGGCCCCAGTGTCAATTCTCATTCATCCGCCTAGGGAGATTAGAGTATCGGTCGA”, the binding signal is -0.225 log2 normalized intensity.

As for “GGCAAAACACCCCTTTCACTTCTTCCCCTCGCCTAGGGAGATTAGAGTATCGGTCGA”, the binding signal stood at 3.8 log2 normalized intensity. On to “TCAAAGGGCTTAATCTTTCCTGCCTGCCGGGCCTAGGGAGATTAGAGTATCGGTCGA”, for which the binding signal was -0.693 log2 normalized intensity.

As for “CATTGATAATTCAGTTTCATTGCACTTTGCGCCTAGGGAGATTAGAGTATCGGTCGA”, the binding signal turned out to be 4.01 log2 normalized intensity. As for “TGCCTGCAGGAGAGAGCAAAGTCCACGCATGCCTAGGGAGATTAGAGTATCGGTCGA”, the binding signal was 6.29 log2 normalized intensity. For “TGGGTTCAAAGGTCAGAAAAAGCTGACGCCGCCTAGGGAGATTAGAGTATCGGTCGA”, the binding signal was determined as 6.84 log2 normalized intensity.

“ATGGAGCTGGAGGGCAAAGGTCAGAGGCTGGCCTAGGGAGATTAGAGTATCGGTCGA”: the binding signal was found to be 6.39 log2 normalized intensity. “TTTGGAATTCCCTGCAAGGACAAAGGTCATGCCTAGGGAGATTAGAGTATCGGTCGA”: the binding signal was determined as 6.87 log2 normalized intensity.

As to “AGGGGCTATTTCTGACCTTTGCACCAGAGAGCCTAGGGAGATTAGAGTATCGGTCGA”, the binding signal is 6.87 log2 normalized intensity.

For “CCTCTCTCTCTCTCTCTCACACACACACACGCCTAGGGAGATTAGAGTATCGGTCGA”, the binding signal amounted to 2.09 log2 normalized intensity.

For “ATTTCTAGGTTTGATCTTTGCCCTACAATTGCCTAGGGAGATTAGAGTATCGGTCGA”, the binding signal is 5.51 log2 normalized intensity. “TGGGCCCACAGATGATCAAAGGTCAGTCTTGCCTAGGGAGATTAGAGTATCGGTCGA”: the binding signal was found to be 6.53 log2 normalized intensity. As to “ACTTTGGAACTCAGTTAATGTACAGAGTATGCCTAGGGAGATTAGAGTATCGGTCGA”, the binding signal was determined as 0.375 log2 normalized intensity.

For “AGGCCTGGAACCTGTCTGACAGGATGAATTGCCTAGGGAGATTAGAGTATCGGTCGA”, the binding signal came to -0.627 log2 normalized intensity. As to “GCAGAAATCAACTGCCCTCTGCCTTTCAGGGCCTAGGGAGATTAGAGTATCGGTCGA”, the binding signal worked out at -0.661 log2 normalized intensity. With “GTACTTTGTACATGGGAATAGACATTCCAGGCCTAGGGAGATTAGAGTATCGGTCGA”, the binding signal was found to be 2.04 log2 normalized intensity. For “TTTTTTTTCTTAATTGCCCTTTGCCCTTTGGCCTAGGGAGATTAGAGTATCGGTCGA”, the binding signal came to 8.54 log2 normalized intensity. With “ATCTCCAGATAAGACTTTGGACTTTGGACCGCCTAGGGAGATTAGAGTATCGGTCGA” the figure was 11.6 log2 normalized intensity; with “TTAATGTGCTTGTCTGACTGCTGCCAAAGGGCCTAGGGAGATTAGAGTATCGGTCGA”, -0.631 log2 normalized intensity; with “GCGTGAGCCACCGCGCCCCGCCCCCAGTGCGCCTAGGGAGATTAGAGTATCGGTCGA”, 5.65 log2 normalized intensity. For the sequence “CTCAAGTGACCTTTGACCTCTGGCCTTTGCGCCTAGGGAGATTAGAGTATCGGTCGA”, the binding signal worked out at 10.2 log2 normalized intensity.

Take “CCCTTTGACCTCTGCTTCCTGCTACAGAGCGCCTAGGGAGATTAGAGTATCGGTCGA”: the binding signal was 1.87 log2 normalized intensity. On to “TAGCCAGACCTGTTCCTCTGCCCCTCATCGGCCTAGGGAGATTAGAGTATCGGTCGA”, for which the binding signal was 1.7 log2 normalized intensity. As for “ATCTACCCTTGACAATTCCTATTCATTCCCGCCTAGGGAGATTAGAGTATCGGTCGA”, the binding signal is -0.0843 log2 normalized intensity. As for “AAGCACATACTTCTTCCTGTTTGACCTTCGGCCTAGGGAGATTAGAGTATCGGTCGA”, the binding signal amounted to 5.02 log2 normalized intensity. Turning to “ACCACTTTGAAATAGTGACCTCTGCTGGCCGCCTAGGGAGATTAGAGTATCGGTCGA”, the binding signal is 2.65 log2 normalized intensity.

Regarding “GATCAAAGGTCGGTTTTAGGACAACATGAGGCCTAGGGAGATTAGAGTATCGGTCGA”, the binding signal worked out at 4.52 log2 normalized intensity. For “AAGAGCCAAAATGTGTTAGGCAAGCAAACTGCCTAGGGAGATTAGAGTATCGGTCGA”, the binding signal came out at -0.953 log2 normalized intensity. For the sequence “AGCGGCCTTCCCCTTTTTCTGTAAAGCTTTGCCTAGGGAGATTAGAGTATCGGTCGA”, the binding signal turned out to be 1.21 log2 normalized intensity. With “ATTGGGTCCACACATTCCTAGACCTTTGACGCCTAGGGAGATTAGAGTATCGGTCGA”, the binding signal worked out at 3.26 log2 normalized intensity. As to “CTCCTCCCTCAGGGATCTTTGCACTTGATGGCCTAGGGAGATTAGAGTATCGGTCGA”, the binding signal worked out at 1.32 log2 normalized intensity. Consider “ATTACATATTAACCTTTGCCCCAGCTGTCAGCCTAGGGAGATTAGAGTATCGGTCGA”, for which the binding signal turned out to be 5.74 log2 normalized intensity. Regarding “TAAGGAGCTGAGTCATAGTGGACTTTGCCTGCCTAGGGAGATTAGAGTATCGGTCGA”, the binding signal came out at 6.9 log2 normalized intensity. For the sequence “AACTGTACTTTGGACTGGGGACCTGGTCTGGCCTAGGGAGATTAGAGTATCGGTCGA”, the binding signal is 4.13 log2 normalized intensity.

For “TGGCACCTGAAGCTGCCCTTTGCACATGCCGCCTAGGGAGATTAGAGTATCGGTCGA”, the binding signal is 4.08 log2 normalized intensity. The value for “TGGACTTTGATCCTGATGACTGCAGAGCTTGCCTAGGGAGATTAGAGTATCGGTCGA” was 5.26 log2 normalized intensity. As for “TAAGATTCTGGTCAAAGGTCAATGAAGCTCGCCTAGGGAGATTAGAGTATCGGTCGA”, the binding signal was 5.93 log2 normalized intensity.
